Data on 39 compounds can be found in PubChem BioAssay (NCI).

Molecules are shown by their SMILES. Compounds without any hit were thinned out: in the full panel of roughly 83,000, 20% have a hit.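 Method: cells in 96-well plates; compound added at one concentration; 48 h incubation; percent growth measured; values under 10 scored active.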 Calls of active or inactive are those of the source.

The test system of the first experiment is HS 578T breast. In words: NCI-60 one-dose screen, 48 h (100 = growth as untreated, 0 = no growth, -100 = all killed). The following applies: 10 µM unless noted.
On to `O=C(Nc1cc(C(F)(F)F)cc(C(F)(F)F)c1)Nc1ccc(OCc2nnc(-c3ccc(Cl)cc3)o2)c(F)c1`, for which the growth was 28.1% (inactive).

Turning to `Oc1ccc(N=Cc2ccccc2)cc1`, the growth is 103% (inactive).

For `Nc1ccccc1C#C/C=C\C#Cc1cccc(O)c1`, the growth was 64.3% (inactive).

As for `COc1cc(CNC(=O)CSc2nc3ccccc3c(=O)n2Cc2cc(OC)c(OC)c(OC)c2)cc(OC)c1OC`, the growth was 110% (inactive).

In the case of `COc1cc(CCn2nnc3c(NCCCCO)ncnc32)cc(OC)c1`, the growth is 101% (inactive).

In the case of `C/C(=C\c1csc(C)n1)[C@@H]1C[C@@H]2O[C@]2(C)CCC[C@H](C)[C@H](O)[C@@H](C)C(=O)C(C)(C)[C@@H](O)CC(=O)N1`, the growth is -61.7% (active).

On to `CC[C@]1(O)C[C@@H]2CN(Cc3c([nH]c4ccccc34)[C@@](C(=O)OC)(c3cc4c(cc3OC)N(C)[C@H]3[C@@](O)(C(=O)OC)[C@H](OC(C)=O)[C@]5(CC)[C@@H]6C[C@@H]6CN6CC[C@]43[C@@H]65)C2)C1`, for which the growth was 16.8% (inactive).

Turning to `COC1=CC(c2ccc[nH]2)=N/C1=C\c1[nH]c(C)c(C(=O)CCCCC(=O)Oc2ccc3c(c2)CCC2C3CC[C@]3(C)[C@@H](O)CC[C@@H]23)c1C` (stereo partly drawn), the growth was 54.3% (inactive).

For `N#Cc1ncc(-c2ccc(F)c(F)c2F)c(NC2CCCCCC2)n1`, the growth was 75.9% (inactive).

In the case of `CCCCCCCCCCCCOB(OCCCCCCCCCCCC)OCCCCCCCCCCCC`, the growth is 107% (inactive).

On to `COC(=O)[C@H]1[C@H](OC)[C@@H](OC(=O)/C=C/c2ccncc2)CC2CN3CCc4c([nH]c5cc(OC)ccc45)[C@@H]3C[C@@H]21` (stereo partly drawn), for which the growth was 77.5% (inactive).

Consider `Clc1nc(-c2cccnc2)nc2sc3c(c12)CCCCCC3`, for which the growth was 109% (inactive).

Take `O=c1oc2cc(OS(=O)(=O)c3ccc(F)cc3)ccc2c2c1CCCCC2`: the growth was 88% (inactive).

With `CC(=O)C1CCC(C)=CC1=O` (stereo not drawn), the growth was 122% (inactive).

The next experiment relates to NCI/ADR-RES ovarian. The experiment is described as above. The conditions noted are these: 10 µM unless noted.
In the case of `Cc1cc(C)c(S(=O)(=O)N2CCN(c3cc4c(cc3F)c(=O)c(C(=O)O)cn4C3CC3)CC2)c(C)c1`, the growth is 69.9% (inactive).

For `CCn1cc(C(=O)O)c(=O)c2cc(F)c(N3CCN(S(=O)(=O)c4ccc(OC)c(OC)c4)CC3)cc21`, the growth is 107% (inactive).

Turning to `Cc1ccc(S(=O)(=O)OCC(=O)Nc2ccc(C(=O)O)c(O)c2)cc1`, the growth is 88% (inactive).

`O=S(=O)(c1ccccc1)n1ccc(-c2ccc3c(c2)CCO3)n1`: the growth was 76% (inactive).

Regarding `Clc1ccc(-c2nc(-c3ccco3)cn3ccnc23)cc1`, the growth was 70.1% (inactive).

Take `CCn1cc(C(=O)O)c(=O)c2cc(F)c(N3CCN(S(=O)(=O)c4cccc5ccccc45)CC3)cc21`: the growth is 21.4% (inactive).

For `O=P([O-])(O)OP(=O)([O-])O.[NH-][C@H]1CCCC[C@@H]1[NH-].[OH-].[OH-].[Pt+4]`, the growth was 103% (inactive).

For `O=C(CC(O)c1ccncc1)c1ccccc1` (stereo not drawn), the growth is 65.2% (inactive).

Consider `O=c1oc2c([nH]c3ccc4ccccc4c32)c2ccccc12`, for which the growth was 104% (inactive).

As for `Nc1c(C(=O)Nc2ccccc2)sc2nc3c(cc12)CCC3`, the growth was 66.6% (inactive).

For `COc1ccc(C2CC(c3cccs3)=NN2c2ccc(S(=O)(=O)NC(=O)NCc3cccc(OC)c3)cc2)cc1` (stereo not drawn), the growth was 103% (inactive).

Consider `COc1cc(NC(=O)CSc2nc3ccc(C)cc3c(=O)n2-c2ccccc2)cc(OC)c1OC`, for which the growth is 75.5% (inactive).

Take `Cc1ccc(S(=O)(=O)OC2COCOC2C(OS(=O)(=O)c2ccc(C)cc2)C2OCOCC2OS(=O)(=O)c2ccc(C)cc2)cc1` (stereo not drawn): the growth is 110% (inactive).

Take `CC(=O)Nc1ccc(S(=O)(=O)N2C(=O)CCC2C(=O)Nc2ccc(Br)cc2)cc1` (stereo not drawn): the growth was 41.8% (inactive).

Turning to `O=C(O)c1ccc(-n2c(=O)c3ccccc3c3ccccc3c2=O)cc1`, the growth is 112% (inactive).

For the compound `CS(=O)(=O)N(c1cc(-c2ccc3ncnc(Nc4cccc(Cl)c4)c3c2)cnc1Cl)S(C)(=O)=O`, the growth was 42.2% (inactive).

As to `CN(C)c1ncc(-c2ccc(C(F)(F)F)cc2)c(NC2CCCCCC2)n1`, the growth is 82.1% (inactive).

On to `O=S(=O)(NCCNc1cc(-c2cn(-c3ccccc3)nc2-c2ccccc2)ccn1)c1cccc2ccccc12`, for which the growth is 43.8% (inactive).

In the case of `CC/C=C\C[C@H](O)C/C=C1/C(=O)C(Cl)=C[C@@H]1C/C=C\CCCC(=O)O`, the growth was 57.1% (inactive).

Take `CC[C@H](C)[C@@H]1NC(=O)[C@H]([C@@H](C)O)NC(=O)C(Cc2ccccc2)NC(=O)[C@@H]2CCCN2C(=O)C(C(C)C)NC(=O)C(Cc2ccccc2)NC(=O)CNC(=O)[C@@H]2CCCN2C1=O` (stereo partly drawn): the growth was 64.5% (inactive).

Take `O=C(Nc1cc(C(F)(F)F)cc(C(F)(F)F)c1)Nc1ccc(OCc2nnc(-c3ccc(Cl)cc3)o2)c(F)c1`: the growth is 4.95% (active).

With `Oc1ccc(N=Cc2ccccc2)cc1`, the growth was 101% (inactive).

For `Nc1ccccc1C#C/C=C\C#Cc1cccc(O)c1`, the growth is 31.8% (inactive).

Take `CCn1cc(C(=O)O)c(=O)c2cc(F)c(N3CCN(S(=O)(=O)c4ccc(Cl)cc4Cl)CC3)cc21`: the growth is 9.34% (active).

For the compound `COc1cc(CNC(=O)CSc2nc3ccccc3c(=O)n2Cc2cc(OC)c(OC)c(OC)c2)cc(OC)c1OC`, the growth was 103% (inactive).

Regarding `COc1cc(CCn2nnc3c(NCCCCO)ncnc32)cc(OC)c1`, the growth was 104% (inactive).

In the case of `C/C(=C\c1csc(C)n1)[C@@H]1C[C@@H]2O[C@]2(C)CCC[C@H](C)[C@H](O)[C@@H](C)C(=O)C(C)(C)[C@@H](O)CC(=O)N1`, the growth was -70.2% (active).

In the case of `COc1ccc(S(=O)(=O)N2CCN(c3cc4c(cc3F)c(=O)c(C(=O)O)cn4C3CC3)CC2)c(OC)c1`, the growth is 102% (inactive).

Regarding `CC[C@]1(O)C[C@@H]2CN(Cc3c([nH]c4ccccc34)[C@@](C(=O)OC)(c3cc4c(cc3OC)N(C)[C@H]3[C@@](O)(C(=O)OC)[C@H](OC(C)=O)[C@]5(CC)[C@@H]6C[C@@H]6CN6CC[C@]43[C@@H]65)C2)C1`, the growth is 93.8% (inactive).

On to `COC1=CC(c2ccc[nH]2)=N/C1=C\c1[nH]c(C)c(C(=O)CCCCC(=O)Oc2ccc3c(c2)CCC2C3CC[C@]3(C)[C@@H](O)CC[C@@H]23)c1C` (stereo partly drawn), for which the growth was 82.4% (inactive).

For the compound `N#Cc1ncc(-c2ccc(F)c(F)c2F)c(NC2CCCCCC2)n1`, the growth was 83.8% (inactive).

For `O=C(O)c1cn(C2CC2)c2cc(N3CCN(S(=O)(=O)c4ccc(Cl)c(Cl)c4)CC3)c(F)cc2c1=O`, the growth was 53.5% (inactive).

Consider `CCCCCCCCCCCCOB(OCCCCCCCCCCCC)OCCCCCCCCCCCC`, for which the growth was 97.6% (inactive).

Consider `CNC(C)=O`, for which the growth was 102% (inactive).

Regarding `COc1cc2nc(N3CCC[C@@H](NC4=CC(=O)c5ccccc5C4=O)C3)nc(N)c2cc1OC`, the growth was 99% (inactive).

Regarding `COC(=O)[C@H]1[C@H](OC)[C@@H](OC(=O)/C=C/c2ccncc2)CC2CN3CCc4c([nH]c5cc(OC)ccc45)[C@@H]3C[C@@H]21` (stereo partly drawn), the growth is 81.8% (inactive).

As to `Clc1nc(-c2cccnc2)nc2sc3c(c12)CCCCCC3`, the growth was 106% (inactive).

With `O=c1oc2cc(OS(=O)(=O)c3ccc(F)cc3)ccc2c2c1CCCCC2`, the growth was 51.1% (inactive).

Consider `CC(=O)C1CCC(C)=CC1=O` (stereo not drawn), for which the growth was 95.6% (inactive).
